In PubChem BioAssay one finds composite z-score, z-score and composite Z-score data, which are given here for five compounds.

Several values for one entry are separate records, joined by “and”; a condition that tells them apart may be missing. Equal entries are not always repeated. Activity calls are given as the source filed them.

In test [1] the test system is Human papillomavirus type 1a protein E7 (residues 44-93). Description: small molecules binding HPV E7 44-93 – biochemical, small-molecule microarray, residues 44-93, 635 nm fluorescence, primary screen (AID 1108).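 Also: E7 fragment applied at 1 µg/mL in TBST for 1 h at 4 C; score combines spot fluorescence with its signal to noise ratio.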 The conditions noted are these: fluorescence 635 nm, higher = more signal.
Test [2] is described as follows: hepatitis C replication reporter changes, two-sided – Huh7 cells, luciferase reporter, HCV replication inhibitor project, primary screen (AID 1109).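 Also: huh7 hepatoma cells harbouring a luciferase neomycin HCV replicon reporter; luciferase luminescence as measure of HCV replicon replication; test concentration not given here.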 The conditions noted are these: Huh7 HCV replicon luciferase reporter, 48 h; higher = more signal. (A reporter such as luciferase makes a cellular process visible.)
Test [3] has as its target Left-right determination factor 2 (Homo sapiens) (UniProt O00292). Description: small molecules binding LEFTY2 protein – biochemical, small-molecule microarray, 635 nm fluorescence scan, primary screen (AID 1110). The conditions noted are these: higher = more signal.
The target of test [4] is Calmodulin-1 (Homo sapiens) (UniProt P0DP23). The test can be described thus: small molecules binding calmodulin-1 with EGTA – biochemical, small-molecule microarray, Cy5-labelled CALM1, profiling panel (AID 1111).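 Also: labelled calmodulin applied in Tris saline Tween buffer holding calcium plus EGTA and DTT.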 The conditions noted are these: Cy5-CALM1 binding fluorescence, higher = more signal.
Test [5] shares this target. The test can be described thus: small molecules binding Ca-loaded calmodulin-1 – biochemical, small-molecule microarray, Cy5-labelled CALM1, plus calcium, artefact control for SMM control-protein annotation, profiling panel (AID 1112).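 Also: score merges spot fluorescence with signal to noise from triplicate slides.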 As to conditions: Cy5-CALM1 binding fluorescence, higher = more signal.
A short description of test [6]: probe aWnt5a binding to arrayed compounds – biochemical, biotinylated probe, 635/667 nm fluorescence, primary screen (AID 1113).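 Also: score merges 667 nm fluorescence intensity with signal-to-noise per printed feature.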 As to conditions: small-molecule microarray, higher = more signal.
Test [7] in a line: probe aShh binding to arrayed compounds – biochemical, biotinylated probe, 635/667 nm fluorescence, primary screen (AID 1114).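 Also: probe is biotin-labelled aShh protein from a stem cell growth factor screen; measures binding of labelled protein to compounds printed on the slide; score merges feature fluorescence at 667 nm with signal-to-noise.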 The conditions noted are these: small-molecule microarray, higher = more signal.
Test [8] can be described thus: probe aNog binding to arrayed compounds – biochemical, biotinylated probe, 635/667 nm fluorescence, primary screen (AID 1115).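 Also: probe is biotinylated aNog protein used at 0.15 µg/mL for 1 h at 4 C; z-score combines 667 nm fluorescence of each spot with its signal to noise.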 The conditions noted are these: small-molecule microarray, higher = more signal.
In test [9] the target is Torsin-1A-interacting protein 1 (Homo sapiens) (UniProt Q5JTV8). The test can be described thus: compound microarray binding of lysate hLAP1 – cell lysate, small-molecule microarray, COS7 lysate, 635/667 nm fluorescence, primary screen (AID 1116). As to conditions: 635 nm fluorescence, higher = more signal.
Torsin-1A-interacting protein 1 (Homo sapiens), sequence (Q5JTV8 whole entry, looked up): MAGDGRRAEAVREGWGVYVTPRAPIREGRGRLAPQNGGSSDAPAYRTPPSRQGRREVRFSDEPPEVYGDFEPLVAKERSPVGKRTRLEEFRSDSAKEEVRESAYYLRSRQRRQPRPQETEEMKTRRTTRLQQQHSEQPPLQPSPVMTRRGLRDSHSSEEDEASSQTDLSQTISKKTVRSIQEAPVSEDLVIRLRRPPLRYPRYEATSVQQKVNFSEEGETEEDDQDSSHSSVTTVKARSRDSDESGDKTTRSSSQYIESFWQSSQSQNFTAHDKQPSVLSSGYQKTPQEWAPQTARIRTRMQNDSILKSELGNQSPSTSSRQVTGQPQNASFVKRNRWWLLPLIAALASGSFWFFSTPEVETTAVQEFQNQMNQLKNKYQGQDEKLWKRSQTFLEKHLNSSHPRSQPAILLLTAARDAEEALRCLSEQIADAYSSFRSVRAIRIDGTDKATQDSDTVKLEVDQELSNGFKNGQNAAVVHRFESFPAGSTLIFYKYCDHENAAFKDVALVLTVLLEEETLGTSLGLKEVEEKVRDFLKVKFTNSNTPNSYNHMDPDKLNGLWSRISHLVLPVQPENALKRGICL
The target in test [10] is Alpha-bungarotoxin (Bungarus multicinctus) (UniProt P60615). The test can be described thus: compounds binding labelled alpha-BTX control protein – biochemical, small-molecule microarray, Alexa647 label, 635/667 nm fluorescence, artefact control for SMM control protein annotation, profiling panel (AID 1117). The conditions noted are these: alpha-BTX-A647 binding fluorescence, higher = more signal.
Alpha-bungarotoxin (Bungarus multicinctus), sequence (P60615 whole entry, looked up): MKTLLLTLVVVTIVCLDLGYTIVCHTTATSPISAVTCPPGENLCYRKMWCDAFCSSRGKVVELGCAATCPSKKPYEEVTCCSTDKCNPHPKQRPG

Test [11] has as its target Albumin (Bos taurus) (UniProt P02769). Description: compounds binding labelled BSA control protein – biochemical, small-molecule microarray, Alexa647 label, 635/667 nm fluorescence, artefact control for SMM control protein annotation, profiling panel (AID 1118).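 Also: score merges 667 nm emission intensity and signal-to-noise per printed compound spot.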 The conditions noted are these: BSA-A647 binding, fluorescence 635 nm, higher = more signal.
Test [12] is described as follows: probe aXIP binding to arrayed compounds – biochemical, NeuroSMM set, 635/667 nm fluorescence, primary screen (AID 1119).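 Also: probe is the protein aXip251-270 applied at 1 µg/mL to compound-printed slides; binding of probe to printed compounds measured as 667 nm fluorescence plus signal to noise.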 As to conditions: small-molecule microarray, higher = more signal, called active from +8 up or from −8 down.
A short description of test [13]: probe aNOTCH3 binding on compound microarray – biochemical, small-molecule microarray, 635/667 nm fluorescence, primary screen (AID 1120).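 Also: probe is a biotin-tagged antibody raised against NOTCH3 rather than NOTCH3 protein; score merges spot fluorescence near 667 nm with spot signal to noise.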 As to conditions: higher = more signal.
The nature of test [14]: probe aNOTCH2 binding on compound microarray – biochemical, small-molecule microarray, 635/667 nm fluorescence, primary screen (AID 1121).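 Also: score merges feature fluorescence read at 667 nm with its signal to noise.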 The conditions noted are these: higher = more signal.
Test [15] concerns the target Carbonic anhydrase 2 (Homo sapiens) (UniProt P00918). Description: compounds binding carbonic anhydrase 2 – biochemical, small-molecule microarray, Alexa647-labelled CAII, profiling panel (AID 1122). As to conditions: CAII-A647 binding fluorescence, higher = more signal.
The nature of test [16]: COS7 lysate on small-molecule microarray, probe aHis, 635 nm (AID 1123).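 Also: z-score combines 667nm fluorescence intensity with signal-to-noise per printed compound spot.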 As to conditions: COS7 cell lysate, fluorescence, higher = more signal.
A short description of test [17]: probe aLAP1 signal on lysate-treated microarray – cell lysate, small-molecule microarray, COS7 lysate, primary screen (AID 1124).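 Also: lysate comes from COS7 cells expressing LAP1 and is applied at 0.3 µg/mL; score merges spot fluorescence near 667 nm with signal-to-noise over triplicate slides.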 As to conditions: probe aLAP1, fluorescence, higher = more signal.
In test [18] the test system is Sam68 (KHDRBS1). Description: compounds binding KHDRBS1 protein – biochemical, small-molecule microarray, 635 nm fluorescence, primary screen (AID 1125).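 Also: score merges 667 nm channel intensity with signal to noise over triplicate slides.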 The conditions noted are these: higher = more signal.
Test [19] has as its system Chordin-like protein 2 (CHRDL2). The test can be described thus: compounds binding chordin-like 2 – biochemical, small-molecule microarray, 635 nm fluorescence, primary screen (AID 1126).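 Also: printed compound slides probed with Chrdl2 protein at 4 µg/mL for 1 h at 4 C; score merges 667 nm emission intensity with signal to noise over three replicate slides.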 As to conditions: fluorescence 635 nm, higher = more signal.
For test [20], the target named is Concanavalin-A (Canavalia ensiformis) (UniProt P02866). The test can be described thus: compounds binding concanavalin A lectin – biochemical, small-molecule microarray, Alexa647 label, 635 nm, artefact control for SMM control protein annotation, primary screen (AID 1127).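 Also: z combines 667 nm emission intensity with signal-to-noise across three replicate slides.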 As to conditions: ConA-A647 binding fluorescence, higher = more signal.
Concanavalin-A (Canavalia ensiformis), sequence (P02866 whole entry, looked up): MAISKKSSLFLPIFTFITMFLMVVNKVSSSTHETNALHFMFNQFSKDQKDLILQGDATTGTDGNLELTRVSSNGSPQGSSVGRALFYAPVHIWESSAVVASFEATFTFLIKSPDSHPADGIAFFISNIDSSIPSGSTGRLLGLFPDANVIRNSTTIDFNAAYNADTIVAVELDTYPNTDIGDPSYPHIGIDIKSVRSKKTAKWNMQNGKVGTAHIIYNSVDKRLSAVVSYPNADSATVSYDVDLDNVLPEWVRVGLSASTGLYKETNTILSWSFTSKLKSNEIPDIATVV

Left-right determination factor 2 (Homo sapiens), sequence (O00292 whole entry, looked up): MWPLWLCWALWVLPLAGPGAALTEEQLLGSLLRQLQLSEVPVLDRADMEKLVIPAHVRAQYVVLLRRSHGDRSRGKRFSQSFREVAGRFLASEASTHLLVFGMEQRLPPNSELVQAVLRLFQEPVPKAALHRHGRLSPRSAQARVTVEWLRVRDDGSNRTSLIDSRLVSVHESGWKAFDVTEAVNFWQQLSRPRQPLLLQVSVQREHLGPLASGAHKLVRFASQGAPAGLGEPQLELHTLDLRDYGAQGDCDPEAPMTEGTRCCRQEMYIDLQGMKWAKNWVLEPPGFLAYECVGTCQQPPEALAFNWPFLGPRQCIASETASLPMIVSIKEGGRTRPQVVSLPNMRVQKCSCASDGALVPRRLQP
Albumin (Bos taurus), sequence (P02769 whole entry, looked up): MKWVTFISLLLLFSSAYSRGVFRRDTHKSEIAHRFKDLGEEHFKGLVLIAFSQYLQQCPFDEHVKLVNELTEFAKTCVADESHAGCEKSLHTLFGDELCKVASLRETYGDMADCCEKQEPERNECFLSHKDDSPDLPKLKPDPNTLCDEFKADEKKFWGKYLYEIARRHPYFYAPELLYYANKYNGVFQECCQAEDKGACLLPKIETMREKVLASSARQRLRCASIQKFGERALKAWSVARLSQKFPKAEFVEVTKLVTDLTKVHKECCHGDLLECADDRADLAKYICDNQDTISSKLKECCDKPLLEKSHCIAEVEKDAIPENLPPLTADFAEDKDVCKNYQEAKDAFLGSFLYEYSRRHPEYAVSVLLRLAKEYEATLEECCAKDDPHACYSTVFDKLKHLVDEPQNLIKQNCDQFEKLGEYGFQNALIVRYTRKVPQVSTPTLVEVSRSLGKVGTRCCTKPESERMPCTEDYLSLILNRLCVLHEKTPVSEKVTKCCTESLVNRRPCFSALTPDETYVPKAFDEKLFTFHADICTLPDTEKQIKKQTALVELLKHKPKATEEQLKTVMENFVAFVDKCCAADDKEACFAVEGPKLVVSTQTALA

Take `CCOC(=O)C[C@H]1[C@H](OC(=O)c2ccccc2-c2ccccc2)[C@@H](NC(=O)Cc2ccc(OC)cc2)c2cc(OCCCO)ccc2N1C(=O)Cc1ccc(OC)cc1`: the composite z-score in [1] was 0.361 and -0.687; in test [3], 0.422 and -0.519; in [4] it was 1.11 and -0.163; in test [5], 0.971 and -0.309; in test [6], -0.0346 and -0.0107; in [7], 0.412 and -0.0977. The composite z-score in [8] is 0.811 and 0.467; in [9], 0.477 and 0.415; in test [10], 0.873 and 0.224; in [11], 0.56 and -0.0815; in test [13], 0.23 and 0.0762; in [14], 0.0922 and -0.189. For the same compound, the composite z-score in test [15] was 0.285 and -0.324; in test [16], 0.324 and 0.46; in test [17], 0.621 and -0.153; in [18] it was 0.821 and -0.28; in test [19], -0.362 and -0.24; in test [20] it was 0.712 and -1.55. The z-score in [2] was -0.912 and -0.962. In addition, in test [12], the composite Z-score was 0.376 (inactive) and -0.265 (inactive).

Consider `CCCCN1CC=CC23O[C@@H]4C=CCCOC(=O)C4[C@H]2C(=O)N(C(C)CO)[C@@H]3C1=O` (stereo not given in full), for which the composite z-score is 0.228 and -0.107 in test [1]; -0.321 and 0.0741 in test [3]; -0.495 and 0.257 in test [4]; -0.396 and 0.473 in test [5]; -0.0403 and -0.154 in [6]; 0.171 and 0.0637 in test [7]. For the same compound, the composite z-score in test [8] is 0.179 and 0.0775; in test [9], -0.19 and 0.191; in [10], -0.44 and -0.137; in test [11] it was -0.12 and -0.441; in test [13] it was -0.222 and -0.0647; in [14] it was -0.21 and -0.147. The composite z-score in test [15] was 0.837 and 0.777; in [16], 0.462 and 0.472; in [17] it was 0.216 and 0.436; in test [18], 0.206 and -0.0241; in [19] it was 0.375 and -0.0584; in [20], -1.63 and 0.0212. Also, in test [2], the z-score was -0.797 and -0.144. Besides, the composite Z-score in [12] was -0.238 (inactive) and -0.166 (inactive).

As to `C=CCN(CCCC)C(=O)C(c1cccs1)N(CCOCCO)C(=O)/C=C\C(=O)O` (stereo not given), the composite z-score in [1] was -1 and -0.515; in test [3] it was -2.21 and -0.742; in test [4] it was -0.501 and -0.702; in test [5], 0.988 and 0.502; in [6] it was -0.193 and -0.096; in test [7] it was -0.2. The composite z-score is 0.136 and 0.295 in test [8]; 1.2 and 1.09 in [9]; -2.1 and 0.069 in [10]; -0.717 and 0.789 in test [11]; -0.362 and -0.189 in test [13]; -0.14 and -0.115 in [14]. Also, the composite z-score in test [15] was 0.916 and 0.734; in [16], 0.0303 and 1.6; in test [17] it was -0.672 and 0.9; in [18], -1.2 and -0.24; in test [19], -1.6 and -0.769; in test [20], -2.03 and -0.878. Besides, the z-score in test [2] was -0.166 and 0.999. Also, the composite Z-score in test [12] is -0.67 (inactive) and -0.0169 (inactive).

As for `CC(CO)N1C(=O)[C@@H]2C3C(=O)OCCC=C[C@H]3OC23C=CCN(c2ccc(Cl)cc2)C(=O)[C@@H]13` (stereo not given in full), the composite z-score in test [1] is -0.999 and 0.188; in test [3], -0.905 and -1.03; in test [4] it was 0.136 and 0.0733; in test [5], 1.09 and -0.66; in [6], -0.0346 and -0.152; in test [7], -0.19 and -0.0035. Moreover, the composite z-score was 0.0473 and 0.61 in test [8]; -0.236 and 1.7 in test [9]; 0.0882 and -0.198 in [10]; -0.999 and 0.734 in test [11]; -0.33 and 0.0749 in [13]; -0.0995 and 0.0031 in test [14]. Also, the composite z-score is 0.889 and 0.596 in [15]; -0.31 and 0.287 in test [16]; -0.102 and -0.304 in test [17]; -0.805 and 0.2 in [18]; -1.51 and -0.496 in [19]; -0.935 and 0.094 in test [20]. Moreover, in test [2], the z-score is -0.229 and -0.964. In addition, the composite Z-score in test [12] is -0.33 (inactive) and 0.551 (inactive).

Consider `C[C@@H](c1ccccc1)N1C(=O)[C@H]2[C@H]3[C@H](O)[C@H](O)CC(=O)[C@@H]3CC[C@H]2C1=O`, for which the composite z-score in test [1] is 0.189; in test [3], 0.574; in test [4], 0.377; in test [5], -0.241; in test [6], -0.119; in test [7] it was 0.163. Moreover, the composite z-score was -0.387 in test [8]; 0.49 in test [9]; -0.0104 in [10]; 0.294 in test [11]; -0.0345 in [13]; -0.0843 in [14]. Also, the composite z-score is 0.149 in test [15]; 0.438 in [16]; 0.727 in test [17]; 0.661 in test [18]; 0.433 in test [19]; 0.583 in [20]. In addition, the z-score in [2] came out at 0.265. The composite Z-score in [12] was 0.28 (inactive).
